# GLA spleen mod: inhibits or activates alpha-galactosidase in human spleen homogenate | Potency, µM (doses to about 80 µM), actives largely listed as inhibitors | AID 2107 | 240,000 compounds, 0.008% hits | P06280 | human spleen homogenate, 4MU-alpha-Gal fluorescence, 40 min
#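 Human spleen homogenate (1 ug) as enzyme source, 4-methylumbelliferyl-alpha-D-galactopyranoside 1 mM final, citrate/phosphate pH 5.0 with 0.01% Tween-20. Compounds 40 min at 37C, NaOH/glycine stop; fluorescence Ex 365/Em 440, Hill-fit AC50.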
# GAA glycogen mod: GAA glycogen-cleavage inhibition or activation; P10253; recombinant GAA, glycogen substrate, Amplex Red glucose oxidase fluorescence; Potency, µM (doses to about 76.4 µM), usual class: inhibitors; 300,000 compounds, 0.38% hits; AID 2100;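 note: the screen sought inhibitors and activators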
#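 Recombinant enzyme (4 nM final) with compounds titrated up to 77 uM and bovine liver glycogen (30 ug) in citrate pH 5.0, 0.01% Tween-20, 37 C 40 min. Released glucose detected by Amplex Red/glucose oxidase (Ex 573/Em 610); AC50 from Hill fits.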
# aGlu spleen mod: inhibits or activates alpha-glucosidase in human spleen homogenate | Potency, µM (doses to about 79.9 µM), most hits filed as inhibitors | 240,000 compounds, 0.006% hits | AID 2112 | P10253 | human spleen homogenate, 4-MU-alpha-glucoside fluorescence
#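 Human spleen homogenate (1 ug) with 4-methylumbelliferyl-alpha-D-glucopyranoside (1 mM final) in 50 mM citrate/phosphate pH 5.0, 0.01% Tween-20; 40 min at 37 C. Stopped at pH 10; 4-MU fluorescence Ex 365/Em 440 nm; AC50 by Hill fit.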
# GAA inh: blocks human lysosomal alpha-glucosidase. purified human GAA, 4-MU-alpha-glucoside fluorescence. Potency, µM (highest dose often 76.9 µM), actives largely listed as inhibitors. 200,000 compounds, 0.005% hits. AID 1466
#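 Read-out is 4-methylumbelliferone fluorescence (Ex 365/Em 440 nm) after NaOH/glycine stop at pH 10. Enzyme 4 nM, substrate 400 uM, pH 5.0 citrate buffer, 20 min room temperature; AC50 from Hill-equation concentration-response.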
# GLA inh pH 4.5: inhibitors of human alpha-galactosidase A at pH 4.5; 230,000 tested, under 10 active; P06280; activity change, negative = inhibition, % at 105 µM; purified enzyme, 4-MU-alpha-Gal fluorescence, pH 4.5
# Target sequence (P06280 whole entry, looked up): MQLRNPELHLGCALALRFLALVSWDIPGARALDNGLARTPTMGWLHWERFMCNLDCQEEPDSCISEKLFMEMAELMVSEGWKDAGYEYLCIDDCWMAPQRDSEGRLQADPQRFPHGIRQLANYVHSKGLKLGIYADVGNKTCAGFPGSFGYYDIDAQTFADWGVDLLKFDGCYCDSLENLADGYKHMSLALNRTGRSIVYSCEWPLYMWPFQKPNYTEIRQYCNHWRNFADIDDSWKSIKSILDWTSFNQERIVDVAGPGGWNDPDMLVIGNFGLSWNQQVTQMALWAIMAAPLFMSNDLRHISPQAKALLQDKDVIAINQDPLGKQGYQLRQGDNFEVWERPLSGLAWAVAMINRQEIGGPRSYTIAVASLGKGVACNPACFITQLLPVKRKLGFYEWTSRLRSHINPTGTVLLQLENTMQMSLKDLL
# N370S GC mod: inhibitors or activators of N370S glucocerebrosidase for Gaucher disease. P04062. N370S GC spleen homogenate, 4MU-glucoside fluorescence. Potency, µM (doses to about 59.4 µM), actives largely listed as inhibitors. 330,000 compounds, 0.092% hits
# A number is an active result; n = inactive; u = inconclusive; x = no result shown; [ ] = dose if it differs, or a comment. Sampled rows, rich in hits. Any-hit rate of the full collection: about 0.43%. Calls come from the whole dose curve; as a rule, active = well fitted curve in the direction sought with a large enough effect; inconclusive = small, poorly fitted or top-dose-only effect, or another doubt; inactive = no such curve, though single readings can be large; an effect the other way counts as inactive or inconclusive.
SMILES,GLA spleen mod,GAA glycogen mod,aGlu spleen mod,GAA inh,GLA inh pH 4.5,N370S GC mod
CCCC(=O)Nc1cc(-c2nnc3c4ccccc4c(C)nn23)ccc1C,x,n,x,x,x,x
CCc1ccc(Nc2c([N+](=O)[O-])c(=O)oc3ccccc23)cc1,n,n,n,x,n,n
O=C(N/N=C/C1CC=CCC1)c1ccccc1O (stereo not given),n,32µM,n,n,n,n
CO[C@@H]1COC(=O)[C@H](C)NC(=O)[C@@H](C)COC(=O)[C@H](C)NC(=O)C/C=C\[C@H]1C,n[17.5 µM],x,n[17.4 µM],x,x,n[12.8 µM]
O=C(N/N=C/c1ccc(-c2ccccc2Cl)o1)c1ccccc1,n,n,n,n,n,n
COC(=O)C1=C(C)NC(C)=C(C(=O)OCCCN2CCC(c3ccccc3)(c3ccccc3)CC2)C1c1cccc([N+](=O)[O-])c1 (stereo not given),n,x,n,x,x,u
CCOC(=O)c1c(C)[nH]c(NC(=O)Nc2c(C)n(C)n(-c3ccccc3)c2=O)c1C,n,32µM,n,n,n,n
COc1cc(CNCCc2c[nH]c3ccccc23)ccc1OCc1ccc(F)cc1,n,n,n,n,n,16µM
Cc1cc(C)nc(NNC2=CC(=[N+]3CCCC3)CCC2)n1,n,2.2µM,n,n,n,n
CSc1cccc(NC(=O)CNC(=O)c2ccc3c(c2)OCO3)c1,x,x,x,x,x,n
C#CCOCCOCCOCCNc1nc(N2CCN(C(=O)CCCCCCCCCCNC(=O)[C@H](CO)n3cc(CCCSC)nn3)CC2)nc(N2CCN(C(=O)CCCCCCCCCCNC(=O)[C@H](CCCN=C(N)N)n3cc(C[C@@H](C)CC)nn3)CC2)n1,x,x,x,x,x,3.16µM
CC1(C)C(c2cccs2)=[N+]([O-])C2(CCCCC/C2=N\NC(N)=S)N1O (stereo not given),n,18µM,n,n,n,n
CCOC(=O)c1oc2c(O)c(O)ccc2c(=O)c1-c1nncn1-c1ccccc1,n,35µM,n,n,n,n
Nc1ccc(NC(=S)Nc2ccccc2)cc1,n,n,n,n,n,n
COc1ccc(Nc2c3c(nc4ccc(C)cc24)CCC3)cc1,x,n,x,x,x,u
Cc1cc2c3c(cccc3n1)C(=O)c1ccccc1-2,n,x,n,x,n,n
Cc1onc(-c2ccccc2Cl)c1C(=O)NNC(=O)c1ccccc1F,x,n,x,x,x,n
CC(C)NC(=O)C1=NN(c2ccccc2)C(=O)CC1,x,n,x,x,x,n
CC1CCC(NS(=O)(=O)c2ccc(Cl)nc2)CC1 (stereo not given),x,x,x,x,x,n
Nc1nc(C2CC2)c(Sc2sc(N)nc2C2CC2)s1,n,6.3µM,n,n,n,n
Oc1ccc(/C=N/Nc2cccc3cccnc23)c(O)c1,n,25µM,n,n,n,n
COc1ccc(-c2nc3ccccn3c2NCc2ccc3c(c2)OCO3)cc1,n,8.8µM,n,n,n,n
Cc1noc(C)c1-c1nc(NCc2cccs2)c2ccccc2n1,n,x,n,x,x,u
Brc1ccc(C2C3=C(Nc4ncnn42)c2ccccc2OC3c2ccncc2)cc1 (stereo not given),n,n,n,n,n,14µM
O=C(CC(c1ccccc1)c1cc(Br)ccc1O)NCCN1CCOCC1 (stereo not given),40µM,n,n,n,n,n
SMILES,GLA spleen mod,GAA glycogen mod,aGlu spleen mod,GAA inh,GLA inh pH 4.5,N370S GC mod
Cc1noc(C)c1C(=O)NNc1ccc(C(C)C)cc1,n,40µM,n,n,n,n
CC1Sc2ccc(S(=O)(=O)CCC(=O)Nc3cc(F)ccc3F)cc2NC1=O (stereo not given),x,x,x,x,x,10µM
C/C(=C\C(=O)c1ccccc1)Nc1ccc(O)cc1,n,40µM,n,n,n,n
CCN=c1scc(C)n1/N=C/c1ccc(O)c(O)c1O,n,16µM,n,n,n,n
Cn1c(=O)c2c(nc(N/N=C/c3cccs3)n2C)n(C)c1=O,n,u,n,n,n,n
Oc1ccc(-c2nc3ccccn3c2Nc2ccc3c(c2)OCCO3)cc1,x,13µM,x,x,x,x
CCCCN1C[C@H](O)[C@@H](O)[C@H](O)[C@H]1CO,n,2.5µM,1.6µM,6.3µM,x,x
Cc1ccc(-c2nc3ncccn3c2Nc2ccc3c(c2)OCCO3)o1,n,14µM,n,n,n,n
O=C1OC2(c3cc(Br)c(O)c(Br)c3Oc3c2cc(Br)c(O)c3Br)c2c(Cl)c(Cl)c(Cl)c(Cl)c21,n,x,n,x,x,n
Cc1cc(O)c(/C=N/Nc2ccccc2Cl)c(=O)o1,n,25µM,n,n,n,n

# Screens (PubChem BioAssay)
